Our source for the growth values is PubChem BioAssay (NCI).

Each structure is given as a SMILES string. Where “and” joins values, the source holds several entries; their conditions need not be identical. Equal values may be shown once. This is part of a sample that, as a whole, favours compounds with a hit. Of some 83,000 tested, about 20% had one in any assay.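 Assay: single dose, 48 h. Readout: percent growth (0 = no net growth; negative = cell death). Active: <10.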 Calls of active or inactive are those of the source.

Among the test systems are NCI-H226 lung; NCI-H322M lung; HOP-62 NSCLC; NCI-H460 lung; HOP-92 NSCLC; NCI-H522 lung; 786-0 renal; COLO 205 colon; DU-145 prostate; K-562 leukemia; MALME-3M melanoma; MDA-MB-231 breast; RXF 393 renal; SF-268 CNS; SF-295 CNS; SF-539 CNS; UACC-257 melanoma; M14 melanoma; A549/ATCC NSCLC.
Assay in all cases: NCI-60 one-dose screen, 48 h (100 = growth as untreated, 0 = no growth, -100 = all killed)
Holding throughout (details): 10 µM unless noted

As to `OCCN1CCN(CCO)CC1`, the growth with NCI-H226 lung is 107% (inactive) and 97.5% (inactive); in the experiment with NCI-H322M lung it was 106% (inactive) and 85.9% (inactive) and 115% (inactive); with HOP-62 NSCLC, 100% (inactive) and 79.5% (inactive) and 106% (inactive); with NCI-H460 lung, 111% (inactive) and 98.6% (inactive) and 108% (inactive); in the experiment on HOP-92 NSCLC, 102% (inactive) and 85% (inactive) and 95.2% (inactive); in the experiment on NCI-H522 lung, 98.6% (inactive) and 87.9% (inactive) and 108% (inactive). Also, the growth in the experiment with 786-0 renal was 108% (inactive) and 99.5% (inactive) and 99.4% (inactive); in the experiment on COLO 205 colon, 105% (inactive) and 113% (inactive); in the experiment on DU-145 prostate it was 117% (inactive) and 111% (inactive) and 123% (inactive); with K-562 leukemia, 96.3% (inactive) and 100% (inactive) and 104% (inactive); with MALME-3M melanoma, 105% (inactive) and 97.4% (inactive) and 107% (inactive); in the experiment on MDA-MB-231 breast, 106% (inactive) and 107% (inactive) and 114% (inactive). In addition, the growth with RXF 393 renal is 114% (inactive) and 95.6% (inactive) and 120% (inactive); in the experiment with SF-268 CNS, 107% (inactive) and 101% (inactive) and 105% (inactive); in the experiment on SF-295 CNS it was 94.9% (inactive) and 82.6% (inactive) and 110% (inactive); in the experiment on SF-539 CNS, 105% (inactive) and 91.1% (inactive) and 106% (inactive); in the experiment with UACC-257 melanoma, 117% (inactive); with M14 melanoma, 102% (inactive) and 91.1% (inactive) and 103% (inactive).

Turning to `CC1(C)C2CCC1(CS(=O)(=O)O)C(=O)C2` (stereo not drawn), the growth with HOP-62 NSCLC was 101% (inactive).

Turning to `Nc1cc2c(cc1N)-c1ccccc1C2`, the growth with NCI-H226 lung is 84.3% (inactive) and 88.4% (inactive); in the experiment on NCI-H322M lung it was 85.4% (inactive) and 95% (inactive); with HOP-62 NSCLC, 96.6% (inactive) and 104% (inactive); with NCI-H460 lung, 103% (inactive) and 101% (inactive); in the experiment with HOP-92 NSCLC, 84.3% (inactive); in the experiment on NCI-H522 lung it was 15.9% (inactive) and 52.2% (inactive). For the same compound, the growth was 89.3% (inactive) and 99.6% (inactive) with 786-0 renal; 94.8% (inactive) and 93.1% (inactive) in the experiment on COLO 205 colon; 104% (inactive) and 106% (inactive) in the experiment on DU-145 prostate; 79.4% (inactive) and 87% (inactive) in the experiment with K-562 leukemia; 76.5% (inactive) and 103% (inactive) with MALME-3M melanoma; 64.7% (inactive) and 97% (inactive) with MDA-MB-231 breast. For the same compound, the growth in the experiment on RXF 393 renal is 88.2% (inactive) and 96.4% (inactive); in the experiment with SF-268 CNS, 86.8% (inactive) and 92.6% (inactive); with SF-295 CNS, 156% (inactive) and 98.8% (inactive); in the experiment on SF-539 CNS, 74.9% (inactive) and 92.5% (inactive); in the experiment with UACC-257 melanoma it was 101% (inactive) and 98.1% (inactive); with M14 melanoma it was 97.1% (inactive) and 109% (inactive).

For the compound `OCc1ccccn1`, the growth in the experiment on NCI-H226 lung is 102% (inactive); in the experiment with NCI-H322M lung, 105% (inactive); in the experiment on HOP-62 NSCLC it was 115% (inactive); with NCI-H460 lung it was 105% (inactive); in the experiment with HOP-92 NSCLC it was 108% (inactive); in the experiment on NCI-H522 lung, 94.9% (inactive). Moreover, the growth in the experiment on 786-0 renal was 104% (inactive); with COLO 205 colon, 127% (inactive); in the experiment with DU-145 prostate, 100% (inactive); in the experiment on MALME-3M melanoma, 115% (inactive); in the experiment on MDA-MB-231 breast, 114% (inactive); with RXF 393 renal, 111% (inactive). The growth in the experiment with SF-268 CNS was 107% (inactive); with SF-295 CNS, 94.7% (inactive); in the experiment with SF-539 CNS it was 104% (inactive); in the experiment with UACC-257 melanoma, 104% (inactive); in the experiment with M14 melanoma it was 108% (inactive).

On to `O=C(O)c1cc(C(=O)O)cc([N+](=O)[O-])c1`, for which the growth with NCI-H226 lung was 102% (inactive); in the experiment on NCI-H322M lung it was 105% (inactive); in the experiment with NCI-H460 lung, 110% (inactive); in the experiment with HOP-92 NSCLC, 111% (inactive); in the experiment on NCI-H522 lung, 94.3% (inactive); with A549/ATCC NSCLC, 106% (inactive). Moreover, the growth in the experiment on 786-0 renal was 101% (inactive); with COLO 205 colon, 110% (inactive); in the experiment on DU-145 prostate, 116% (inactive); in the experiment on MALME-3M melanoma it was 95.2% (inactive); with MDA-MB-231 breast, 105% (inactive); with RXF 393 renal it was 123% (inactive). In addition, the growth in the experiment on SF-268 CNS was 111% (inactive); in the experiment with SF-295 CNS it was 93.4% (inactive); in the experiment on SF-539 CNS, 100% (inactive); with UACC-257 melanoma, 103% (inactive); in the experiment with M14 melanoma, 99.8% (inactive).

`Cc1ccc(S(=O)(=O)Nc2nc3ccccc3nc2Nc2ccc3nsnc3c2)cc1`: the growth in the experiment on NCI-H226 lung is 72.9% (inactive) and 72.7% (inactive); in the experiment on NCI-H322M lung it was 58.5% (inactive) and 50.6% (inactive); in the experiment on HOP-62 NSCLC, 48.5% (inactive) and 84.9% (inactive); with NCI-H460 lung, 32.1% (inactive) and 29.2% (inactive); in the experiment on NCI-H522 lung, 34.8% (inactive) and 23.3% (inactive); in the experiment on 786-0 renal, 46.9% (inactive) and 45.1% (inactive). Moreover, the growth is 44.5% (inactive) and 76% (inactive) with COLO 205 colon; 71.2% (inactive) and 62.5% (inactive) in the experiment on DU-145 prostate; 32.8% (inactive) and 35.3% (inactive) in the experiment with K-562 leukemia; 33.3% (inactive) and 9.84% (active) with MALME-3M melanoma; 73.7% (inactive) and 68.8% (inactive) with MDA-MB-231 breast; 80.3% (inactive) and 87.8% (inactive) in the experiment on RXF 393 renal. The growth with SF-268 CNS is 52.2% (inactive) and 54.5% (inactive); in the experiment with SF-295 CNS it was 25.2% (inactive) and 26.7% (inactive); in the experiment on SF-539 CNS, 63.9% (inactive) and 60.8% (inactive); in the experiment on UACC-257 melanoma it was 27% (inactive) and 54.4% (inactive); in the experiment on M14 melanoma, 48% (inactive) and 49.6% (inactive).
